Source: PubChem BioAssay
FLuc counter: qHTS profiling assay for firefly luciferase inhibitor/activator using purifed enzyme and Km concentrations of substrates (counterscreen for miR-21 project); Luciferin 4-monooxygenase (Photinus pyralis), P08659; purified FLuc, Km substrates, luminescence inhibition; Potency, µM (titrated, usually from 57.5 µM), for inactives: at the top dose activity change, negative = inhibition, most hits filed as inhibitors; 6.9% of 360,000 active; AID 588342, 2011;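 further: plate controls were vehicle for no effect and reference inhibitor for full effect; nearly all actives have a fitted effect of over 55% in size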
Target sequence (P08659 whole entry, looked up): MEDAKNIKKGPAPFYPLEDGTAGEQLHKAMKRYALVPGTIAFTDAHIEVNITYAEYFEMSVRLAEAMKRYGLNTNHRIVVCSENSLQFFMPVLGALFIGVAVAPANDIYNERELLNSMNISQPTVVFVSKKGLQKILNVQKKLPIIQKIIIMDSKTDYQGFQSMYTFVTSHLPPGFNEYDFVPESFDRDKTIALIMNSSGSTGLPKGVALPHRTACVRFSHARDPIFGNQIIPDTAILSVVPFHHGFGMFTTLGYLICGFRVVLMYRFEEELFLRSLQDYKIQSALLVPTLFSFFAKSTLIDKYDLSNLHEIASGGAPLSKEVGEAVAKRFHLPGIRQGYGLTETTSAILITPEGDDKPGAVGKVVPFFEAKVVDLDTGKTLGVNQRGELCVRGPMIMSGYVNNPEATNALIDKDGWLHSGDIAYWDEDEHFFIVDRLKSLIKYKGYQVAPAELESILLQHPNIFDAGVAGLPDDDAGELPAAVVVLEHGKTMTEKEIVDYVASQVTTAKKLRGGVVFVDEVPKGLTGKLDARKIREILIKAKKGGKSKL
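Purified P. pyralis luciferase (10nM final) with 10uM D-luciferin and 10uM ATP (Km levels) in 50mM Tris acetate pH 7.5, 10mM Mg acetate, 0.01% Tween-20, 0.05% BSA; qHTS 6-point titration, ~60 µM downward; luminescence read.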
Rab9 promoter act: qHTS Assay for Rab9 Promoter Activators; Huh7 Rab9 promoter-luciferase reporter, luminescence, 24 h; Potency, µM (top dose mostly 9.22 µM), for inactives: at the top dose activation, negative = inhibition, usual class: activators; 2.8% of 320,000 active; AID 485297, 2010; further: % of control where 0% means no effect; nearly all actives have a fitted effect of over 60% in size
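Measured in stably transfected Huh7 cells bearing a Rab9 promoter–luciferase construct: 24 h compound treatment at 37 °C, followed by luminescence detection.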
ELG1 genotox: qHTS screen for small molecules that induce genotoxicity in human embryonic kidney (HEK293T) cells expressing luciferase-tagged ELG1 | HEK293T ELG1-luciferase reporter, luminescence, 16 h | 1.3% of 330,000 active | Potency, µM (doses to about 46 µM), for inactives: at the top dose activity change, positive = activation, usual class: activators | AID 504466, 2011; further: % of control where 0% means no effect; nearly all actives have a fitted effect of over 60% in size
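16 hr compound incubation (37 °C, 5% CO2) of HEK293T cells carrying luciferase-tagged ELG1; luciferase then measured by ONE-Glo luminescence after 30 min at RT.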
NPC1 promoter act: qHTS Assay for NPC1 Promoter Activators | Huh7 NPC1 promoter luciferase reporter, 24 h | Potency, µM (series often up to 9.22 µM), for inactives: at the top dose activation, most hits filed as activators | 2.4% of 320,000 active; further: % of control where 0% means no effect; nearly all actives have a fitted effect of over 60% in size
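Quantitative HTS used a cell-based reporter: Huh7 cells stably bearing the NPC1 promoter upstream of luciferase were treated with compounds for 24 h, and promoter activation was read as luminescence.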
SMN2 splice up: qHTS Assay for Enhancers of SMN2 Splice Variant Expression; HEK293 SMN2-luciferase splicing reporter, luminescence, 30-36 h; 2.8% of 210,000 active; Potency, µM (titrated, usually from 46.1 µM), for the others: at the highest dose activity change, positive = activation, actives largely listed as activators; further: % of control where 0% means no effect; nearly all actives have a fitted effect of over 55% in size
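HEK293 cells carry an SMN2 minigene-luciferase reporter in which exon 7 inclusion puts luciferase in frame. Cells were seeded at 2000 cells/well, attached for 10-12 hours, then exposed to compounds for 30-36 hours at 37C before ONE-Glo luminescence.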
Numbers without * were called inactive; [ ] = remark or other dose. A selection: hits, their analogues and other compounds. The true share with any hit is near 7.5%. The call rests on the fitted dose curve; in most records, active means well fitted curve in the direction sought with a large enough effect; inconclusive means small, poorly fitted or top-dose-only effect, or another doubt; inactive means no such curve, though single readings can be large; an effect the other way counts as inactive or inconclusive. Potency means the concentration at half of the fitted maximal effect.

CCOc1cccc(CN(C)CC2CCCN(CCc3ccc(Cl)cc3)C2)c1O (stereo not given) was read as FLuc counter -0.9%, Rab9 promoter act -5.3%, ELG1 genotox -2.9% and NPC1 promoter act 3.4%.
Screening CN(C(=O)CSc1nnc(Nc2ccccc2F)s1)C1CCS(=O)(=O)C1 (stereo not given) returned ELG1 genotox 2.1%.
`c1ccc(CSc2ccc(-c3ccco3)nn2)cc1` gave FLuc counter 2.39µM*, Rab9 promoter act 1.78µM*, ELG1 genotox 8.2µM*, NPC1 promoter act 3.98µM* and SMN2 splice up 12.6µM*.
For CC(=O)c1cnc2cc(C)nn2c1C the results were FLuc counter -2.0%, Rab9 promoter act 3.5%, ELG1 genotox 1.0%, NPC1 promoter act -4.6% and SMN2 splice up -9.8%.
`O=C(Nc1nccs1)c1cncc(Br)c1` gave FLuc counter inconclusive, Rab9 promoter act 3.98µM*, ELG1 genotox 7.2%, NPC1 promoter act inconclusive and SMN2 splice up 11.2µM*.
`S=C(c1ccc(-c2ccc(Cl)cc2)o1)N1CCCCC1` gave FLuc counter 1.07µM*, Rab9 promoter act 1.41µM*, ELG1 genotox 2.59µM*, NPC1 promoter act 1.26µM* and SMN2 splice up 5.01µM*.
CCCCCCCOc1ccc(-c2ccc(C#N)cn2)cc1 was read as FLuc counter 3.3%, Rab9 promoter act -3.5%, ELG1 genotox -1.7%, NPC1 promoter act -4.2% and SMN2 splice up -16.0%.
Screening CC(C)c1ccc(NC(=O)CSc2nc(=O)n(CCCN3CCOCC3)c3c2CCCC3)cc1 returned FLuc counter -0.6%, Rab9 promoter act -2.1%, ELG1 genotox 8.6% and NPC1 promoter act -4.5%.
For NNC(=O)Cn1c(COc2ccc(Cl)cc2)nc2ccccc21 the results were FLuc counter 12µM*, Rab9 promoter act 2.5%, ELG1 genotox 4.8%, NPC1 promoter act -4.6% and SMN2 splice up 6.4%.
Screening c1ccc(-c2nc(-c3ccncc3)no2)cc1 returned FLuc counter 12µM* and SMN2 splice up inconclusive.
CCC(Sc1nc2ccccc2c2nc(CCc3c(C)n[nH]c3C)nn12)C(=O)Nc1ccc(F)cc1 (stereo not given) was read as FLuc counter -2.5%.
Cc1cc(C)cc(NC(=O)C(=O)NCCCN2CCOCC2)c1 was read as FLuc counter 0.2%, Rab9 promoter act 1.6%, ELG1 genotox 3.1%, NPC1 promoter act -4.2% and SMN2 splice up 6.4%.
CC(C)c1ccc(/C=C/C(=O)Nc2nncs2)cc1 was read as FLuc counter 0.757µM*, Rab9 promoter act 0.501µM*, ELG1 genotox inconclusive, NPC1 promoter act 0.891µM* and SMN2 splice up 17.8µM*.
COc1ccc(-n2nc(C(=O)NCC(=O)N3CCOCC3)c3ccccc3c2=O)c(OC)c1 was read as FLuc counter 23.9µM*, Rab9 promoter act -2.6%, ELG1 genotox 4.5% and NPC1 promoter act -2.2%.
O=C(Nc1cccc(F)c1)Nc1cccc(Cl)c1 was read as FLuc counter 23.9µM*, Rab9 promoter act inconclusive, ELG1 genotox -1.5% and NPC1 promoter act 29.1%.
For Cc1cc(-c2ccc(N3CCOCC3)cc2)nc2ccccc12 the results were FLuc counter 1.51µM*, Rab9 promoter act inconclusive, ELG1 genotox inconclusive and NPC1 promoter act inconclusive.
Screening O=C(Nc1ccc(F)cc1)NC1CCCCC1 returned FLuc counter inconclusive, Rab9 promoter act inconclusive, ELG1 genotox inconclusive, NPC1 promoter act inconclusive and SMN2 splice up 2.6%.
For CC(C)CCOCC(=O)Nc1cccc(C(=O)O)c1 the results were FLuc counter 5.36µM*, Rab9 promoter act 0.501µM*, ELG1 genotox inconclusive, NPC1 promoter act 0.708µM* and SMN2 splice up 14.1µM*.
For Fc1ccccc1CSc1ncnc2c1oc1ccccc12 the results were FLuc counter inconclusive, Rab9 promoter act 8.5%, ELG1 genotox 17.7% and NPC1 promoter act -3.7%.
Screening CCOC(=O)COc1ccccc1C(=O)c1cnn(-c2ccccc2)c1 returned FLuc counter 10.7µM*, Rab9 promoter act inconclusive, ELG1 genotox inconclusive and NPC1 promoter act inconclusive.
Screening Cc1cc(=O)n2[nH]c(-c3ccco3)nc2n1 returned FLuc counter inconclusive, Rab9 promoter act 1.2%, ELG1 genotox 3.1%, NPC1 promoter act 2.1% and SMN2 splice up 4.9%.
O=C(Nc1ccc(CN2CCOCC2)cc1)c1ccc(Cl)cc1 was read as FLuc counter 16.9µM*, Rab9 promoter act inconclusive, ELG1 genotox inconclusive and NPC1 promoter act inconclusive.
`CC(C)(C)C(=O)Nc1ccc2oc(-c3cc(F)c(F)cc3Cl)nc2c1` gave FLuc counter 2.69µM*, Rab9 promoter act 4.47µM*, ELG1 genotox 5.17µM*, NPC1 promoter act inconclusive and SMN2 splice up 25.5%.
Screening Cc1cc(C)cc(-n2c(C)cc(/C=N\NC(=O)COc3cccc4cccnc34)c2C)c1 returned FLuc counter inconclusive, Rab9 promoter act 1.5%, ELG1 genotox -3.7%, NPC1 promoter act -1.6% and SMN2 splice up 3.1%.
Screening C=CCn1c(-c2cc3cccc(OC)c3o2)n[nH]c1=S returned FLuc counter inconclusive, Rab9 promoter act 4.8%, ELG1 genotox -0.2%, NPC1 promoter act -2.5% and SMN2 splice up -7.1%.
`Cc1ccc2[nH]c(C(=O)O)c(-c3ccccc3)c2c1` gave FLuc counter 1.7%[2.3 µM], Rab9 promoter act 1.7%, ELG1 genotox 1.7%, NPC1 promoter act 0.8% and SMN2 splice up 4.6%.
For Cc1ccc(Nc2nc(CSc3nnc(-c4cccs4)o3)cs2)cc1 the results were FLuc counter 6.75µM*, Rab9 promoter act 18.6%, ELG1 genotox inconclusive, NPC1 promoter act 20.8% and SMN2 splice up -17.0%.
`c1ccc(C2=Nc3ccccc3OC2)cc1` gave FLuc counter 3.01µM*, Rab9 promoter act 3.55µM*, ELG1 genotox 7.0%, NPC1 promoter act inconclusive and SMN2 splice up 12.6%.
Cc1ccc(Nc2nnc(SCC(=O)Nc3ncc(S(=O)(=O)c4ccc([N+](=O)[O-])cc4)s3)s2)cc1 was read as FLuc counter 2.39µM*, Rab9 promoter act 17.6%, ELG1 genotox inconclusive, NPC1 promoter act 21.2% and SMN2 splice up -0.1%.
`O=C(c1ccccc1)N1CCN(CCc2ccncc2)CC1` gave FLuc counter -1.8%.
